Compound activity: PubChem, NMMLSC
In the library only some 0.89% were active in any assay of this set; here they are far more common.
CIT2 TOR yeast: alters CIT2-GFP fluorescence in TOR pathway yeast screen; S. cerevisiae CIT2-GFP strain, flow cytometry, 3 h; 100 means same as DMSO wells; GFP response vs DMSO, % at 10 µM; hit rate 0.065% among 320,000;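 active = GFP response relative to DMSO above a set limit, near the screen mean plus 3 SD, cut at about 150% in these data; inconclusive = Fewer than 70 cells measured for a yeast strain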;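 note: ratio of well median GFP fluorescence to mean of DMSO wells on the plate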
AGP1 TOR yeast: alters AGP1-GFP fluorescence in TOR pathway yeast screen; S. cerevisiae AGP1-GFP multiplex flow cytometry, 3 h; GFP as percent of DMSO wells; GFP response vs DMSO, % at 10 µM; hit rate 0.02% among 320,000; AID 2066;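 active = GFP response relative to DMSO above a set limit, near screen average plus 3 SD, cut at about 150% in these data; inconclusive = fewer than 70 cells counted for the yeast strain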;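 note: median GFP channel fluorescence of the gated AGP1 strain per well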
LAP4 TOR yeast: modulators of TOR pathway LAP4-GFP in S. cerevisiae | S. cerevisiae LAP4-GFP multiplex, flow cytometry GFP, 3 h; median GFP as percent of DMSO wells | GFP response vs DMSO, % at 10 µM | hit rate 0.34% among 320,000 | AID 2023;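 active = GFP response vs DMSO above a set limit, about the screen mean plus 3 SD, cut at about 150% in these data; inconclusive = under 70 cell events counted for the yeast strain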
RPL19A TOR yeast: modulators of TOR pathway RPL19A-GFP in S. cerevisiae; AID 2025; S. cerevisiae RPL19A-GFP strain, flow cytometry, 3 h; hits give low values; hit rate 0.3% among 330,000; percent response vs DMSO, % at 10 µM;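 active = percent response vs DMSO below 50%; inconclusive = fewer than 70 events counted for the yeast strain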;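 note: median channel GFP fluorescence of the barcoded RPL19A-GFP strain; ratio of sample median GFP to plate DMSO average so 100% = DMSO; lower means less RPL19A-GFP as with rapamycin TOR inhibition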
MEP2 TOR yeast: alters MEP2-GFP fluorescence in TOR pathway yeast screen. S. cerevisiae MEP2-GFP strain, flow cytometry GFP, 3 h; 100% = DMSO control level. GFP response vs DMSO, % at 10 µM. hit rate 0.51% among 330,000. AID 2016;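 active = GFP response versus DMSO above a set limit, roughly screen mean plus 3 SD, cut at about 180% in these data; inconclusive = fewer than 70 cells counted for a yeast strain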;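 note: median GFP fluorescence of the barcode-gated MEP2-GFP cells per well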
* hit, by the source's call; ? = inconclusive; · = not tested or not shown; + = active, no number; [ ] = remark or other dose.

SMILES | CIT2 TOR yeast | AGP1 TOR yeast | LAP4 TOR yeast | RPL19A TOR yeast | MEP2 TOR yeast
Cc1cccc(C)c1NC(=O)C1CCCNC1 (stereo not given) | ? | ? | 129.4 | 20.3*[may fluoresce violet] | 252.9*[may fluoresce violet]
CCOC(=O)NNc1ccccc1 | 107.5 | 100.4 | 97.1 | 98.2 | 104.5
COC(=O)c1ccc(-c2ncc(-c3cccc4ccccc34)o2)cc1 | 99.8 | 101.5 | 111.2 | 101.3 | 104.9
CCn1c2ccccc2c2cc(/C=N/n3cn[nH]c3=S)ccc21 | 82.7 | 90.5 | 159.9* | 89.9 | 86.8
CC(C)N(CCNC(=O)c1ccc(OCC2CCCO2)cc1)C(C)C (stereo not given) | ? | ? | 61.9 | 37.9*[may fluoresce violet] | 241.9*[may fluoresce violet]
O=C(CSc1nn(-c2ccccc2)c(=S)s1)NC1CCS(=O)(=O)C1 (stereo not given) | 94.8 | 91.8 | 83.3 | 98.4 | 98.2
COc1cccc(/C=C2\CCCCC2=O)c1 | ? | ? | 74.8 | 43.3*[may fluoresce violet] | 426.4*[may fluoresce violet]
Cc1cc(OCC(=O)NCCCN2CCCC2=O)c2c(C)cc(=O)oc2c1 | 102.8 | 100.5 | 93.0 | 104.1 | 106.8
O=C(CSc1ccc(-c2ccccn2)nn1)N1CCCCC1 | 73.9 | 89.6 | 216.6* | 94.9 | 94.2
CCOc1ccccc1NC1=C(Cl)C(=O)N(c2ccc(OC)cc2)C1=O | 97.1 | 94.3 | 102.8 | 100.3 | 98.9
COc1cc(S(=O)(=O)N2CCOCC2)c(OC)c(S(=O)(=O)N2CCOCC2)c1 | 93.2 | 99.1 | 99.4 | 98.4 | 100.3
Cc1cc(=O)oc2c(CN3CCCC3)c(O)c(Cl)cc12 | ? | 82.4 | 81.6 | 27.4*[may fluoresce violet] | 524.4*[may fluoresce violet]
Cc1cc(C)nc(N/N=C/c2sccc2C)n1 | 107.8 | 101.1 | 99.8 | 99.7 | 101.4
CCN(CC)c1ccc2cc(C(N)=O)c(=O)oc2c1 | 82.9 | 93.2 | 121.1 | 96.2 | 106.9
CSc1nc2ccc(S(=O)(=O)N3CCCC3)cc2s1 | 72.9 | 102.1 | 177.3* | 92.9 | 98.5
CCOC(=O)C1=C(C)NC(=S)NC1c1ccco1 (stereo not given) | 92.0 | 94.9 | 104.2 | 95.2 | 91.6
O=C(Cn1ncc2c3ccccc3n(Cc3ccccc3)c2c1=O)NCCN1CCOCC1 | ? | ? | 82.6 | 28.9*[may fluoresce violet] | 130.3
N#Cc1ccccc1Sc1ccccc1C(=O)OCC(=O)N1CCN(C(=O)c2ccco2)CC1 | ? | ? | 91.2 | 14.7*[may fluoresce violet] | 207.0*[may fluoresce violet]
Cc1ccc(OCC(O)CN2CCN(CCO)CC2)c(C)c1 (stereo not given) | 106.0 | 107.7 | 100.4 | 105.2 | 107.7
COc1ccc(OC)c(NC(=O)c2cccc3c2C(=O)N(C2CCCCC2)C3)c1 | 111.3 | 16.7 | 86.8 | 29.1* | 161.0
Cc1ccc(S(=O)(=O)NNC(=O)c2cc3cc4ccccc4nc3s2)cc1 | ? | 20.1 | 93.4 | 44.6*[may fluoresce violet] | 597.6*[may fluoresce violet]
CCOCCCN(C)C1CCN(C(=O)c2oc3ccccc3c2NC(=O)c2ccc([N+](=O)[O-])cc2)CC1 | 106.7 | 108.0 | 115.0 | 105.0 | 104.8
CCN(CC)c1ccc(/C=C2\SC(=O)N(C(C)C)C2=O)o1 | 93.7 | 90.8 | 256.4* | 89.1 | 110.3
CCCCC[C@H]1CN(CCCC)C(=O)[C@@H]1CC(=O)NCc1ccc(OC)cc1 | 65.6 | 73.8 | 106.4 | 91.4 | 88.8
COc1ccc(NC(=O)CCC(=O)NCCO)cc1 | ? | 21.8 | 101.6 | 59.3 | 290.9*[may fluoresce violet]
SMILES | CIT2 TOR yeast | AGP1 TOR yeast | LAP4 TOR yeast | RPL19A TOR yeast | MEP2 TOR yeast
c1ccc2c(c1)ncn2Cc1nnc2sc(-c3ccc4c(c3)OCO4)nn12 | ? | · | 109.5 | 38.3*[may fluoresce violet] | 554.5*[may fluoresce violet]
COc1cccc(OC)c1C(=O)NC(=S)NNC(=O)[C@H]1C[C@@H]1c1ccccc1 | 90.5 | 84.9 | 86.8 | 97.8 | 92.1
CC(C)CC(=O)Nc1c(C(=O)N2CCN(Cc3ccccc3)CC2)oc2ccccc12 | 112.7 | 108.7 | 102.2 | 106.4 | 112.7
CC(=O)C(Cc1ccc(Cl)nc1)Cc1ccc(Cl)nc1 | 89.6 | 90.2 | 95.2 | 91.3 | 97.1
N#C/C(C(N)=O)=c1/ccc2c(c1)N1C3=C(CCCC3)CC3CCCCC31N=2 (stereo not given) | 80.9 | 89.6 | 159.7* | 93.1 | 104.3
CCCCNS(=O)(=O)c1ccc2nc(-c3cccnc3)cc(C(=O)NC3CCCC3)c2c1 | ? | 27.9 | 94.5 | 49.5*[may fluoresce violet] | 200.4*[may fluoresce violet]
Cc1cc(Oc2nc3ccccn3c(=O)c2/C=C(\C#N)C(=O)NC2CCS(=O)(=O)C2)ccc1Cl (stereo not given) | ? | 13.1 | 81.1 | 59.8 | 533.1*[may fluoresce violet]
CCN(CC)c1ccc(NC(=O)CSC(=O)c2ccccc2)cc1 | 99.3 | 102.5 | 108.9 | 97.5 | 96.7
O=C(COC(=O)c1cncc(Br)c1)NCc1ccco1 | 105.2 | 98.3 | 106.5 | 102.9 | 108.0
O=C(N/N=C/c1cccn1-c1ccc([N+](=O)[O-])cc1)C(O)c1ccccc1 (stereo not given) | 103.6 | 112.2 | 94.7 | 101.9 | 106.5
c1ccc(OCCSc2nc3ccccc3[nH]2)cc1 | ? | · | 103.3 | 44.4*[may fluoresce violet] | 182.2*[may fluoresce violet]
CCc1ccc(C2CC(c3ccco3)=NN2S(C)(=O)=O)cc1 (stereo not given) | 155.9* | 111.0 | 141.5 | 108.7 | 215.0*
CCC(NC(C)C)C(O)c1ccc(O)c2[nH]c(=O)ccc12 (stereo not given) | ? | ? | 103.5 | 42.4*[may fluoresce violet] | 186.2*[may fluoresce violet]
Cc1cc(O)c(C(C)C)cc1N=Nc1ccccc1C(=O)O | 103.1 | 100.8 | 110.8 | 95.6 | 100.5
CCN(CC)CCNC(=O)C(C(=O)c1ccccc1)n1ccccc1=O (stereo not given) | 103.9 | 57.4 | 122.6 | 94.7 | 117.2
CC(C)(C)C(=O)/C(=C\c1ccc([N+](=O)[O-])cc1)n1cncn1 | 76.6 | 79.9 | 190.0* | 87.2 | 92.3
COc1ccc(/C=N/NC(=O)Cn2cnc3ccccc3c2=O)cc1 | ? | 22.2 | 78.5 | 49.0*[may fluoresce violet] | 245.3*[may fluoresce violet]
CCOCCCNC(=O)/C(C#N)=C/c1ccc([N+](=O)[O-])o1 | 102.6 | 80.0 | 488.2* | 126.4 | +
Cc1ccc2cc(CCl)c(Cl)nc2c1 | ? | ? | 109.2 | 36.2*[may fluoresce violet] | 790.9*[may fluoresce violet]
Cc1ccc(-c2nc(S(=O)(=O)c3ccc(C)cc3)c(N3CCOCC3)o2)cc1 | 101.5 | 106.6 | 108.8 | 99.1 | 100.9
CCCc1nnc(SCC(=O)N2CCCCC2)n1CC1CCCO1 (stereo not given) | ? | 31.1 | 95.9 | 65.2 | 200.3*[may fluoresce violet]
O=C(OCc1ccc(Br)cc1)c1cccnc1Cl | 88.8 | 89.4 | 103.4 | 98.1 | 104.0
CC(NC(=O)c1cc2c(=O)n3ccccc3nc2n(CC2CCCO2)c1=N)c1ccccc1 (stereo not given) | ? | ? | 56.7 | 28.9*[may fluoresce violet] | 206.8*[may fluoresce violet]
CCCCCNC1=CC(=O)CC(c2ccccc2)C1 (stereo not given) | 106.7 | 104.8 | 103.1 | 101.7 | 103.9
CN(C)c1ccc(NC(=O)c2cnsn2)cc1 | 100.6 | 106.0 | 101.2 | 91.7 | 102.5
COc1ccc(N2CCN(c3nc4c(C)cccn4c(=O)c3/C=C(\C#N)C(N)=O)CC2)cc1 | 105.1 | 16.6 | 79.7 | 68.0 | 195.2*
CCOC(=O)NC(=S)Nc1ccc(C(C)(C)C)cc1Br | 98.3 | 100.4 | 111.4 | 98.9 | 106.8
